High-throughput results deposited in PubChem BioAssay by National Center for Advancing Translational Sciences (NCATS).
ALDH1A1 block – qHTS Assay for Inhibitors of Aldehyde Dehydrogenase 1 (ALDH1A1); Potency, µM (series often up to 75.3 µM), for inactives: top-dose activity, negative = inhibition, most hits filed as inhibitors; AID 1030, 2008; Aldehyde dehydrogenase 1A1 (Homo sapiens), P00352; Purified ALDH1A1, NADH fluorescence, propionaldehyde substrate; hit rate 7.3% among 220,000; active = well fitted inhibition curve with a large enough effect, not every such curve was filed as active; inconclusive = small, poorly fitted or top-dose-only effect, or another doubt; inactive = no such curve, though single readings can be large or run the other way;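 also: potency is read from the fitted curve at half-maximal effect; plate controls were no enzyme wells and a reference inhibitor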
Target sequence (P00352 whole entry, looked up): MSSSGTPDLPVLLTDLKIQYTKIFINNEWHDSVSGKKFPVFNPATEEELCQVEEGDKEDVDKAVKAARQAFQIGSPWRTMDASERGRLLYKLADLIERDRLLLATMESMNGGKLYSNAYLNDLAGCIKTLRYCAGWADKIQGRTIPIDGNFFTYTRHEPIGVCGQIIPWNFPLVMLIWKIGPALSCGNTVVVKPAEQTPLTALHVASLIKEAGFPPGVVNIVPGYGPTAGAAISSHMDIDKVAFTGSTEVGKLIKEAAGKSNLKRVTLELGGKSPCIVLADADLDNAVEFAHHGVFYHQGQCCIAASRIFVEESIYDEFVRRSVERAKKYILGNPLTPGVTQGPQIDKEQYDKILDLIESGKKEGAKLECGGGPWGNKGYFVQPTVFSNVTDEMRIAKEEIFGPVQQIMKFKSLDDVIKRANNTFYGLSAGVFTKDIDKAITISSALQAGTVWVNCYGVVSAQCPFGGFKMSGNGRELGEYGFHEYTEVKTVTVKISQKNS
IMPase inh – qHTS Assay for Identifying the Cell-Membrane Permeable IMPase Inhibitors; Inositol monophosphatase 1 (Rattus norvegicus), P97697; 120,000 tested, under 10 active; inhibition (IP1 accumulation), % at 46.1 µM; CHO-M1 cells, IP1 accumulation, HTRF TR-FRET ratio; active = well fitted curve in the direction sought with a large enough effect in the signal ratio, not every such curve was filed as active; inconclusive = small, poorly fitted or top-dose-only effect, or a change in a side signal; inactive = no such curve, though single readings can be large or run the other way; the % refers to the signal ratio;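 also: cells stimulated with carbachol in lithium chloride buffer; plate controls were DMSO basal wells for no effect and reference inhibitor wells for full effect; higher means more IMPase inhibition seen as more IP1 and lower FRET ratio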
Target sequence (P97697 whole entry, looked up): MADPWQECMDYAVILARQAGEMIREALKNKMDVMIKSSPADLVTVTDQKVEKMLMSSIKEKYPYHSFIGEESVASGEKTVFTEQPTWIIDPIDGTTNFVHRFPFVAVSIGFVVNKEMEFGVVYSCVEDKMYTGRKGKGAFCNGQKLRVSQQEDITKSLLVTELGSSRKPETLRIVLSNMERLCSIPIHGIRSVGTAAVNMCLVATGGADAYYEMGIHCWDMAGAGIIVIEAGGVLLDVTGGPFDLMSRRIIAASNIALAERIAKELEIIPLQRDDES
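Cellular IMPase inhibition is scored as a rise in cytosolic IP1, detected by competitive TR-FRET between d2-labelled IP1 and a europium anti-IP1 antibody. M1-expressing CHO cells were stimulated with carbachol for 30 min at 37C, with lithium (50 mM LiCl) present in the buffer.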
PNC inhibitor – High Content Assay for Compounds that inhibit the Assembly of the Perinucleolar Compartment; PC3M PTB-GFP, PNC prevalence imaging, 16 h; active compounds read low; activity change (PNC), negative = inhibition, % at 10 µM; hit rate 3.1% among 140,000;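 active = readout at or below -70, meaning at least 70% loss of cells showing the perinucleolar compartment, a nuclear body marking cancer cells; inconclusive = readout between -30 and a set limit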;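 also: plate controls were DMSO wells for no effect and camptothecin positive control wells for full effect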
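Compounds are pinned in duplicate onto adhered PC3M cells stably expressing GFP-tagged PTB and incubated 16 h at 37 C. Cells are then fixed, nuclei stained with Hoechst, and PNC-positive cells counted.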
NPSR antagonist – qHTS Assay for Antagonists of the Neuropeptide S Receptor: cAMP Signal Transduction | Q6W5P4 | CHO-NPSR cells, cAMP TR-FRET, antagonist mode | Potency, µM (highest dose often 38.3 µM), without a hit: at the highest dose activity change, negative = inhibition, most hits filed as inhibitors | hit rate 1% among 220,000; also: potency is read from the fitted curve at half-maximal effect; nearly all actives have a fitted effect of over 50% in size
IMPase Li cell – qHTS Assay for Identifying the Cell-Membrane Permeable IMPase Inhibitors: Potentiation with Lithium. AID 1457, 2008. hit rate 0.35% among 210,000. CHO-M1 cells, IP1 TR-FRET (IP-One), carbachol + lithium. Potency, µM (highest dose often 59.4 µM), for inactives: at the top dose activity, negative = IMPase inhibition, actives largely listed as inhibitors;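 also: IP1 builds up when IMPase is blocked and the TR-FRET signal falls; potency is read from the fitted curve at half-maximal effect; plate controls were basal vehicle for no effect and high inhibitor control for full effect; nearly all actives have a fitted effect of over 50% in size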
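Readout is a homogeneous TR-FRET IP1 immunoassay (Ex 320, Em 665 and 620), where raised cytosolic IP1 lowers signal. Cells were CHO-M1 treated 30 min at 37C with test compounds plus a little lithium; AC50 values came from Hill-equation fitting.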
HPGD inh – qHTS Assay for Inhibitors of HPGD (15-Hydroxyprostaglandin Dehydrogenase) | 15-hydroxyprostaglandin dehydrogenase [NAD(+)] (Homo sapiens), P15428 | purified HPGD, NADH fluorescence kinetic, PGE2 substrate | Potency, µM, for inactives: at the top dose activity change, negative = inhibition, actives largely listed as inhibitors | hit rate 4.3% among 150,000 | AID 894, 2007; active = well fitted inhibition curve with a large enough effect, not every such curve was filed as active; inconclusive = small, poorly fitted or top-dose-only effect, or another doubt; inactive = no such curve, though single readings can be large or run the other way; also: potency is read from the fitted curve at half-maximal effect
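20 nM HPGD preincubated 15 min at room temperature with compound in 50 mM Tris-HCl pH 8, 0.01% Tween 20. Started with 1 mM NAD+ and 30 uM prostaglandin E2; NADH fluorescence (360/450 nm) read 5 times over 30-s intervals, last minus first.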
* = called active by the depositor; ? = inconclusive; / = no result given; [ ] = remark or other dose. Only some compounds are listed: those with a hit (about 11% of all), similar ones and a draw of the others. Unless noted, calls follow the shape of the dose curve; as a rule, active = well fitted curve in the direction sought with a large enough effect; inconclusive = small, poorly fitted or top-dose-only effect, or another doubt; inactive = no such curve, though single readings can be large; an effect the other way counts as inactive or inconclusive. Unless noted, % is scaled to controls: 0 for no effect and ±100 for the full control effect.

SMILES	ALDH1A1 block	IMPase inh	PNC inhibitor	NPSR antagonist	IMPase Li cell	HPGD inh
CCn1c(-c2cccs2)nc2ccccc21	?	-13	-22	-2%[46.1 µM]	-7%	?
COc1cccc(-n2ccnc2SCC(=O)NCc2ccccc2)c1	-4%	1	25	-7%[46.1 µM]	/	/
Cc1ccc(Nc2nc(-c3sc(NC(=O)c4cccc(Cl)c4)nc3C)cs2)cc1	16µM*	-4	-14	-2%[46.1 µM]	7%[38.3 µM]	-21%
CCOC(=O)N1N=C(CC)CC1(O)C(F)(F)F (centres undefined)	6%	10	-86*	-1%	9%	2%
CCOc1ccc(-c2cc(C)n3nc(C(N)=O)cc3n2)cc1	?	-7	-30	?	-17%[38.3 µM]	?
COc1cccc(N/C=C/C(=O)c2ccc(Cl)cc2)c1	?	/	24	-14%	5%	-18%
CCC1CCc2c(sc(NC(=O)c3cccnc3)c2C(N)=O)C1 (centres undefined)	?	/	/	-3%	1%	/
CC(=O)OC(C)(CCC(C)(OC(C)=O)C(C)=O)C(C)=O (centres undefined)	1%	8	-12	0%[7.67 µM]	-16%[38.3 µM]	-3%
Cc1noc(NS(=O)(=O)c2ccc(NC(=O)CSc3nc4c(cc3C#N)CCCCC4)cc2)c1C	-4%	-1	1	-7%[46.1 µM]	-6%[38.3 µM]	28µM*
Cn1c(=O)c(CCc2ccccc2)nc2cnc(OCc3ccccc3)nc21	11µM*	/	/	/	3%	/
O=C(CN1CCN(CC(=O)c2ccc(F)cc2)CC1)Nc1ccccc1Cl	2.2µM*	4	-7	-25%[46.1 µM]	-1%[38.3 µM]	?
Fc1ccc(CSc2ccc(-c3cccs3)nn2)cc1	-3%	1	?	-1%	-30%	-11%
CCCCn1c(=S)[nH]c2c(oc3ccc(Cl)cc32)c1=O	?	-23	48	-57%	10µM*	-7%
O=C(CNc1cccc([N+](=O)[O-])c1)N/N=C/c1ccc([N+](=O)[O-])o1	2µM*	/	/	-7%	5%	/
CC1=C(C(=O)Nc2cccc(C)c2C)C(c2cccs2)NC(=S)N1 (centres undefined)	0%	/	?	0%	4%	-13%
Cc1cc(C)nc(CC(N)=O)n1	4%	-3	-25	-3%[46.1 µM]	27%[38.3 µM]	-1%
COC(C(=O)Nc1cccc([N+](=O)[O-])c1)c1ccccc1 (centres undefined)	20µM*	/	/	1%	2%	/
COc1ccc(C(=S)N2CCC(C(N)=O)CC2)cc1Br	?	/	/	3%	-5%	/
Cc1n[nH]c(=S)n1-c1cccc(Cl)c1	-8%	/	18	16%	-12%	-26%
O=C(NC(=S)Nc1cc(S(=O)(=O)N2CCOCC2)ccc1N1CCOCC1)c1ccco1	7%	/	/	-10%	3%	/
COc1ccccc1N=c1oc2c(OC)cccc2cc1C(=O)NCc1ccco1	?	10	?	-8%[46.1 µM]	/	/
O=C1C=C(c2ccccc2)C(=O)N1Nc1ccccc1	22µM*	23	-9	13µM*	50%[38.3 µM]	?
Cc1cc(C(=O)O)cc(S(=O)(=O)N2CCOCC2)c1C	10%	22[1.84 µM]	-87*	-5%[46.1 µM]	19%[38.3 µM]	-3%
O=C(O)c1cc(O)c2c(c1)[C@H]([C@H]1c3cc(C(=O)O)cc(O)c3C(=O)c3c(O[C@@H]4OC(CO)C(O)C(O)C4O)cccc31)c1cccc(O[C@@H]3OC(CO)C(O)C(O)C3O)c1C2=O (some centres undefined)	-10%	/	/	/	4%	7.9µM*
Cc1c(CCOC(=O)C23CC4(C)CC(C)(CC(C)(C4)C2)C3)sc[n+]1CC(=O)c1ccccc1	9%	/	/	-47%	22%	/
SMILES	ALDH1A1 block	IMPase inh	PNC inhibitor	NPSR antagonist	IMPase Li cell	HPGD inh
CCCNC(=O)Nc1ccc2c(c1)nc(C)n2C	9%	1	-7	-1%[46.1 µM]	-9%[38.3 µM]	2%
CCOC(=O)CC(=O)CSc1nc(-c2ccc3c(c2)OCO3)cc(C(F)(F)F)c1C#N	?	-6	85	?	?	?
Cn1c(SCC(=O)Nc2ccc3nc(SCC(=O)N4CCCC4)sc3c2)nnc1-c1ccccc1	22µM*	?	-22	-9%[46.1 µM]	8%[38.3 µM]	4µM*
CC(C)Cn1c(-c2nn(C)cc2Cl)n[nH]c1=S	8%	1	23	-8%[46.1 µM]	-1%[38.3 µM]	-22%
Clc1ccc(-c2n[nH]c3c2CCC3)cc1Cl	?	6	9	?	-5%[38.3 µM]	18µM*
O=C1NC(=S)S/C1=C\C=C\c1ccc([N+](=O)[O-])o1	/	/	/	7.9µM*	/	/
Cc1c(C(=O)NCCSCc2cccc(C(F)(F)F)c2)cnn1-c1ccc(Cl)cc1	13%	/	/	?	/	/
COc1ccc(NC(=O)CC2C(=O)N(C)C(=S)N2CCc2ccccc2)cc1 (centres undefined)	0.89µM*	/	?	-6%	13%	-6%
C=CCNc1nc(SC)nc2ccsc12	12%	-4	20	-1%[46.1 µM]	4%	-9%
CC(=O)Nc1cccc(-c2nn[nH]n2)c1	/	/	/	5%	/	/
CC(C)OC(=O)Cn1c(=O)sc2ccccc21	7%	2	6	-9%[46.1 µM]	6%[38.3 µM]	-16%
O=C1S/C(=C\C=C\c2ccco2)C(=O)N1c1ccccc1	20µM*	10	43	-26%	4%	-9%
O=C(CN1CCN(CCO)CC1)Nc1ccccc1	?	7	-100*	-1%[46.1 µM]	0%	-13%
Cc1ccc(S(=O)(=O)NC(C(=O)Oc2ccc3c(C)c(Cl)c(=O)oc3c2)c2ccccc2)cc1 (centres undefined)	?	-16	-111*	-6%[46.1 µM]	-4%	?
Cc1ccc(N)c2c1OCCC2=O	-6%	/	-118*	18%	-5%	-6%
Cc1ccc(Cl)cc1N1CCN(S(=O)(=O)c2ccc3oc(=O)c4ncn(C)c4c3c2)CC1	/	-1	/	/	/	/
CCCCCCCCCCCCCCCC(=O)O[C@H](CC(=O)O)C[N+](C)(C)C	-4%	4	/	/	38%	-18%
Cc1[nH]n2c(=O)c3c(nc2c1-c1ccc(F)cc1)CCCC3	-12%	/	/	29%	8%	/
COCCCn1c(SCC(=O)Nc2ccc(C(=O)OC)cc2)nc2ccccc2c1=O	?	-6	-117*	?	7%[38.3 µM]	-15%
O=C(CSc1nnnn1-c1ccccc1)N1CCCc2ccccc21	7.9µM*	-4	-5	-14%[46.1 µM]	5%[38.3 µM]	-7%
Cc1nnsc1C(=O)N1CCN(c2ccc(C#N)cn2)CC1	/	/	/	8%	/	/
